Source: PubChem (Broad Institute)
In the library only some 2.9% were active in any assay of this set; here they are far more common.
PfHsp90 yeast 2: reduces growth (ATP signal) of yeast expressing P. falciparum Hsp90. S. cerevisiae expressing PfHsp90, BacTiter-Glo ATP, 48 h; yeast lacking PDR1 and PDR3 efflux regulators. inhibition, % at 9.4 µM. 310,000 tested, 0.32% active. AID 504621;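 active means every replicate shows inhibition above about 80%, whatever the replicate mean, limit read from the data; inconclusive means mean inhibition reaches the set limit but some replicate falls short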;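 further: 0% = DMSO neutral controls and 100% = 20 µM radicicol positive controls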
N-glyco inh: N-linked glycosylation inhibition; D54 ERlucT glycosylation luciferase reporter, 24 h; percent of 100 nM tunicamycin response; reporter increase, % at 12.5 µM; 360,000 tested, 0.23% active; AID 588692;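 active means mean luciferase reporter signal, scaled so untreated is 0 and the glycosylation-blocking control 100, at or above a set limit in every replicate; inconclusive means mean reaches the limit but not every replicate does; inactive means mean below the limit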;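 further: luciferase carries N-glycosylation sites so blocking glycosylation raises the light; 0% = median of neutral control wells and 100% = median of 100 nM tunicamycin wells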
NSD2 HMT inh: NSD2 (human) methyltransferase inhibition | O96028 | NSD2 peptide methylation, AlphaScreen, 120 min | inhibition, % at 12.5 µM | 310,000 tested, 0.54% active | AID 743445; in the data active means inhibition above about 50%
MITF TRPM1 HTS: activators of MITF-driven TRPM1 promoter activity in SK-MEL-5 cells. SK-MEL-5 TRPM1-promoter luciferase, 24 h; % of positive control, neutral wells = 0. activation, % at 12.5 µM. 300,000 tested, 0.75% active. AID 588334;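 active means mean activation of at least 80% with every replicate also reaching 80%; inconclusive means mean reaches 80% but some replicate falls short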;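 further: 0% = neutral control wells and 100% = parthenolide positive control wells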
MITF TRPM1 inh: inhibitors of MITF-driven TRPM1 promoter in melanoma cells; SK-MEL-5 TRPM1 promoter luciferase, 24 h; inhibition, % at 12.5 µM; 330,000 tested, 0.83% active;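 active means mean inhibition across replicates of 60% or more, whatever share of single replicates reaches that level; inconclusive means some that reach 60%, reason not given; inactive means mean inhibition across replicates below 60%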
Wnt bcat act: activates Wnt/beta-catenin signaling in a reporter cell assay; activator, plate reader; activation, % at 9.35 µM; 300,000 tested, 1.2% active; in the data active means activation above about 30%, passing the limit was not always enough; inconclusive means no clear call, values can overlap the other calls;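 further: 0% = neutral control wells and 100% = positive control wells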
The depositor's hits bear a star; ? = inconclusive; · = no result shown.

SMILES	PfHsp90 yeast 2	N-glyco inh	NSD2 HMT inh	MITF TRPM1 HTS	MITF TRPM1 inh	Wnt bcat act
CCCN1CCCCC(NC(=O)c2ccc(C)cc2C)C1=O (stereo not given)	·	·	·	·	·	-2.3
Cc1cc(C)n(-c2nc3ccccc3s2)n1	-7.5	-0.2	-3.4	52.6	-47.5	52.0*
Cc1cc(C)cc(N(CC(=O)NC2CCC(C)CC2)S(=O)(=O)c2ccc(Cl)s2)c1 (stereo not given)	·	·	-1.5	·	·	·
COc1cc(Br)cc(/C=C/c2ccc3cccc(O)c3n2)c1OC	13.7	22.3	-2.1	-21.9	23.0	1.5
CCCC12CN3CC(CCC)(CN(C1)C3c1ccco1)C2=O (stereo not given)	3.5	3.0	-6.5	-10.2	6.6	14.1
CCOC(=O)c1c(C)oc2c1c(C=NC1CCS(=O)(=O)C1)c(O)c1ccccc12 (stereo not given)	-13.5	3.2	87.5*	-7.4	10.8	-1.1
O=C(CSc1nnc(-c2ccccc2)n1Cc1ccco1)Nc1ccc(OCc2ccccc2)cc1	·	·	-0.7	·	·	·
Cc1ccc2[nH]c(=O)c(-c3nc4ccccn4c3NCc3ccco3)cc2c1	·	2.2	2.3	13.8	-11.0	54.6*
CC(=O)c1ccc(NC(=O)Nc2ccc3c(c2)nc(C)n3C)cc1	11.1	-0.9	-5.6	85.0*	-83.2	7.2
CC(C)CN1CCC(=O)N(CCSc2ccccc2)CC1	15.3	-6.3	·	73.2	-79.5	42.1*
COc1ccc(N(C(=O)Cn2cnc3ccccc32)C(C(=O)NC2CCCCC2)c2ccccc2)cc1 (stereo not given)	-19.5	0.8	·	4.4	-4.4	56.0*
CCC(C)C(=O)Nc1nc2ccc(OC)cc2s1 (stereo not given)	-14.6	-2.3	1.0	·	-118.5	42.9*
O=C(N[C@H](c1cccc(Br)c1)[C@@H]1CCCC=C1c1ccccc1)C(F)(F)F	·	·	·	·	·	2.7
Cn1nc(-c2ccc(Cl)cc2)c2cc(C(=O)NCCCN3CCOCC3)sc21	-1.2	33.4*	·	10.9	-6.6	-4.7
Cn1cnc(S(=O)(=O)Nc2cc(-c3ccc(Cl)cc3)nn2C)c1	·	1.4	-0.1	·	·	1.9
COc1cc2c(cc1NC(=O)CSc1ccc(Cl)cc1)oc1ccccc12	-6.2	0.0	-1.6	-6.2	8.3	·
COc1ccc(/C=C2/CCCC(CN(C)C)C2=O)cc1 (stereo not given)	-15.6	9.2	2.8	·	67.9*	-2.6
O=C(COC(=O)c1ccc(NS(=O)(=O)c2ccc(F)c(F)c2)cc1)NCC1CCCO1 (stereo not given)	43.7	0.7	-7.9	0.7	-0.8	-0.3
Clc1cccc(-c2nc(NCCCN3CCOCC3)c3ccccc3n2)c1	24.4	0.5	0.5	-1.8	2.0	-0.5
Cc1sc2ncnc(N/N=C/c3ccc(O)cc3)c2c1C	-1.6	-1.9	3.8	16.0	-14.6	17.4
COc1ccc(-n2c(SCC(=O)Nc3cc(C)c(NC(=O)c4ccccc4)cc3OC)nnc2-c2ccco2)cc1	·	·	5.1	·	·	·
Cc1nc2ccccn2c1C(=O)N/N=C/c1ccc([N+](=O)[O-])o1	-4.2	23.9	·	-71.3	68.7*	0.1
CN(C)C/C=C(/c1ccc(Br)cc1)c1cccnc1	-8.8	-1.5	·	-2.8	5.7	-1.6
Cc1ccc(NC(=S)N2CCC(c3ccccc3)C2)c(Cl)c1 (stereo not given)	-7.9	-15.2	-5.6	60.6	-56.6	42.1*
Cc1ccccc1CSc1nnc([C@@H]2CCCN2)o1	3.2	-0.7	0.5	·	-4.1	0.3
SMILES	PfHsp90 yeast 2	N-glyco inh	NSD2 HMT inh	MITF TRPM1 HTS	MITF TRPM1 inh	Wnt bcat act
COc1cccc(C(=O)N[C@@H](CC(C)C)C(=O)N2CCC[C@H]2C(=O)NCc2ccccc2)c1	·	·	·	·	·	-1.0
Cc1ccc(NC(=S)c2ccncc2)cc1	-2.6	0.4	-1.9	2.2	-1.6	0.6
c1ccc(-c2noc(-c3ccc4c(c3)OCO4)n2)nc1	68.9	-22.6	·	-91.4	92.3*	·
COc1ccccc1/C=N\NC(=O)c1c(C)nc2ccc(Cl)cn12	18.1	2.5	-2.5	1.3	-4.3	-0.4
CCOc1ccc(C(=O)NCC(=O)NCC(c2ccccc2OC)N2CCCC2)cc1 (stereo not given)	-5.1	-0.8	3.4	5.7	-2.9	-0.2
c1cnc2nc(-c3ccc4c(c3)OCO4)cn2c1	-3.7	-1.0	-2.2	86.9*	-84.6	-1.7
CCc1ccc(OC(=O)/C=C/c2ccco2)cc1	5.4	-4.0	8.7	·	-14.1	-2.0
C=C(C)C1CC=C(C)/C(=N/NC(=O)c2cccs2)C1 (stereo not given)	0.2	-1.1	-2.8	98.1*	-92.1	26.8
Oc1ccc(N=Nc2nc(-c3ccccc3)c(-c3ccccc3)[nH]2)cc1	100.0*	1.5	9.1	-4.2	7.1	-1.0
Cc1ccc(N2CCN(C(=O)c3cn(CC4CCCCC4)nn3)C(C)C2)cc1 (stereo not given)	-40.0	-7.2	2.2	69.6	-64.2	39.6*
CCCCn1cnc2c(oc3ccccc32)c1=O	7.8	2.0	-2.4	98.9*	-101.4	9.3
CC(O)C(NS(=O)(=O)c1ccc(Cl)cc1)C(=O)OCCOc1ccc(F)cc1 (stereo not given)	·	-3.1	-4.9	·	·	45.4*
CC1CC(C)CN(C(=O)COC(=O)/C=C/c2cccc([N+](=O)[O-])c2)C1 (stereo not given)	·	-0.1	-0.5	-6.0	7.9	-2.4
O=C(CCCCl)Nc1nc(-c2ccc3c(c2)OCCO3)cs1	-22.5	-8.3	-2.1	87.5*	-89.9	15.6
Cc1nn(C)c(C)c1/C=C/C(=O)c1cccs1	·	-0.2	2.8	·	-41.9	39.1*
O=C(N/N=C/c1ccc([N+](=O)[O-])o1)c1cc2c(ccc3ccccc32)o1	-12.9	9.8	-0.2	-58.0	?	1.4
COc1cccc(-n2nc(C#N)c(Cl)cc2=O)c1	-37.9	-10.9	6.3	-90.2	90.6*	-7.4
CC1CCc2nc(NC(=O)C3CC3)sc2C1 (stereo not given)	-8.4	-1.3	-0.9	40.6	-35.5	·
COc1ccc(/C=N/n2cnc3c([nH]c4ccc(F)cc43)c2=O)cc1CN1CCCC1	-5.6	-8.4	4.2	-85.6	86.3*	-4.0
COc1ccc(NC(=O)CC2CC3CCC2C3)cc1S(=O)(=O)N1CCOCC1 (stereo not given)	-22.2	-1.4	·	-11.8	9.7	-1.6
CN1C2=CC=CC=CC2=[N+](C)C12C([N+](=O)[O-])=CC(=[N+]([O-])[O-])C=C2[N+](=O)[O-] (stereo not given)	11.1	29.1*	-1.9	·	69.9*	106.3*
Cc1cnc(C=NNC(N)=S)c2cccc(N)c12	-15.8	-1.8	36.6	·	65.7*	-3.0
O=C1C[C@H](C(=O)Nc2ccc(Cl)cc2)[C@@H](c2ccccc2)O1	·	·	1.4	·	·	·
CCN(CC)C(=O)c1cc(-c2ccc3c(c2)OCO3)on1	-9.4	-3.1	-2.7	103.5*	-98.6	17.1
Nc1ccn([C@@H]2O[C@H](C(=O)N[C@H](Cc3ccccc3)C(=O)NCC(=O)N3CCOCC3)[C@@H](O)[C@H]2O)c(=O)n1	·	·	·	·	·	2.3
CCOC(=O)c1c(C)[nH]c(N=Nc2ccc(C)cc2)c1C	-15.6	-5.1	9.4	124.2*	-117.4	·
Cc1ccc(O)c(C2=Nc3ccccc3C2(C)C)c1	-22.8	-0.1	·	98.4*	-103.5	-1.3
Cc1ccc(-n2nnc(-c3cccnc3)n2)cc1	-11.8	-4.9	·	101.6*	-95.7	22.3
Cc1ccc(-n2ncc3c(NCc4cccnc4)ncnc32)cc1C	-3.4	-6.5	3.7	69.4	-67.3	12.7
